Screens (PubChem BioAssay)
Sampled rows, rich in hits. Any-hit rate of the full collection: about 15%.
HCV inh = qHTS Assay for Inhibitors of Hepatitis C Virus (HCV) | Huh7.5.1 HCVcc-Cre infection, luciferase reporter, 44 h | Potency, µM (titrated, usually from 41.8 µM), inactives show at the highest dose activity change, negative = inhibition, most hits filed as inhibitors | 340,000 compounds, 3.4% hits | AID 651820, 2012; note: potency is the fitted concentration of half-maximal effect; % is set by controls: 0 for no effect and ±100 for the full control effect
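Reporter virus HCVcc-Cre (~0.5 moi) infects cells exposed to compound; seeding density 1,000 cells/well with 4 h settling beforehand. Luminescence, 15 sec read, taken 44 h post-infection following a 15 min RT substrate incubation.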
Sm TGR block = qHTS Assay for the Inhibitors of Schistosoma Mansoni Peroxiredoxins; Schistosoma mansoni thioredoxin glutathione reductase (TGR), Q962Y6; purified TGR, DTNB reduction, TNB absorbance 405 nm; Potency, µM (series often up to 114 µM), for the others: at the highest dose activity change, negative = inhibition, most hits filed as inhibitors; 360,000 compounds, 3% hits; AID 485364, 2010; note: potency is the fitted concentration of half-maximal effect; % is set by controls: 0 for no effect and ±100 for the full control effect; nearly all actives have a fitted effect of over 60% in size
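TGR 20 nM + NADPH 100 uM (dispensed conc.), cpd preinc 15 min RT; start with NADPH (500 uM addition) then DTNB (15 mM addition). Kinetic TNB absorbance, 405 nm filter. Four-parameter Hill fit across titration.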
Pf growth 48h = Primary qHTS for delayed death inhibitors of the malarial parasite plastid, 48 hour incubation; 310,000 compounds, 5.9% hits; Potency, µM (series often up to 28.7 µM), for inactives: at the highest dose activity change, negative = inhibition, actives largely listed as inhibitors; P. falciparum luciferase growth in erythrocytes, 48 h; note: potency is the fitted concentration of half-maximal effect; % is set by controls: 0 for no effect and ±100 for the full control effect
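Erythrocytes infected with P. falciparum carrying an integrated firefly luciferase reporter (2% hematocrit, 0.1% parasitemia final) were exposed to compounds in RPMI 1640 with 0.5% Albumax at 37 C, 5% CO2. Growth inhibition was scored as reduced luminescence.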
HCMV inh = qHTS Assay for inhibitors of the human cytomegalovirus (HCMV) | HFF cells, HCMV-luciferase reporter, 72 h; active compounds read low | activity change, negative = inhibition, % at 57.5 µM | 410,000 compounds, 4.5% hits; in the data active = activity change below about -60%; inconclusive = no clear call, values can overlap the other calls; inactive = above about -39%; note: % is set by controls: 0 for no effect and ±100 for the full control effect
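Two-dose cell screen: HFF monolayers treated with compounds and infected with luciferase-expressing HCMV at 1 PFU/cell, 72 h at 37C, then lysed for luciferase measurement.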
Pf growth 96h = Primary qHTS for delayed death inhibitors of the malarial parasite plastid, 96 hour incubation | P. falciparum luciferase reporter growth, 96 h | Potency, µM (highest dose often 28.7 µM), without a hit: at the highest dose activity change, negative = inhibition, most hits filed as inhibitors | 320,000 compounds, 6.9% hits; note: potency is the fitted concentration of half-maximal effect; % is set by controls: 0 for no effect and ±100 for the full control effect
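Delayed-death screen, second-generation endpoint: infected erythrocytes, 2% hematocrit, 0.05% parasitemia final; 96 hours at 37 C, 5% CO2; luciferase detection reagent; luminescence decrease equals reduced growth.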
SARS PLpro yeast = qHTS of Yeast-based Assay for SARS-CoV PLP; 330,000 compounds, 0.19% hits; S. cerevisiae expressing SARS-CoV PLpro, growth rescue; Potency, µM (series often up to 32.9 µM), for the others: top-dose activity, positive = growth rescue, actives largely listed as activators; calls by dose curve; note: potency is the fitted concentration of half-maximal effect; 0% is about no effect; nearly all actives have a fitted effect of over 55% in size
Active calls of the source: *; ? = inconclusive; . = not tested or not shown; [ ] = remark or other dose. Unless noted, calls come from the whole dose curve; as a rule, active = well fitted curve in the direction sought with a large enough effect; inconclusive = small, poorly fitted or top-dose-only effect, or another doubt; inactive = no such curve, though single readings can be large; an effect the other way counts as inactive or inconclusive.

SMILES | HCV inh | Sm TGR block | Pf growth 48h | HCMV inh | Pf growth 96h | SARS PLpro yeast
COc1cc(CNc2ccc3c(c2)CCC3)cc(OC)c1O | 21% | 0.32µM* | 25% | 44 | 10% | 4%
Cc1ccc(NC(=O)Cn2c(=O)n(CCC(C)C)c(=O)c3cccnc32)cc1C | . | 9% | . | -2 | . | .
CCCCc1nnc(NC(=O)CSCc2cc(=O)n3cc(C)sc3n2)s1 | 3% | -3% | -8% | -38 | ? | -3%
CCOc1ccc(NC(=O)CSc2nc(NS(=O)(=O)c3ccc(C)cc3)cc(=O)[nH]2)cc1 | -1% | 3% | -10% | -31 | 94% | -5%
N#Cc1ccc(C23CC4(C2)[C@H](CN(CC2CCCCC2)[C@@H]4c2ccccc2)C3c2ccc(Cl)nc2)cc1 (stereo partly specified) | -3% | -26% | ? | -19 | ? | 0%
CN(C(=O)OC(C)(C)C)c1ccc(-c2nc3ccccc3s2)cc1 | . | . | . | -95* | . | .
Cc1nc(N(C)C2CCCCC2)c2nnn(Cc3ccc(F)cc3)c2n1 | . | . | . | -34 | . | .
CC(C)(C)OC(=O)N1C[C@H](O)C[C@H]1C(=O)OCC(=O)c1ccc([N+](=O)[O-])cc1 | 24% | -22% | 43% | -13 | 52% | 0%
COc1ccc(NC(=O)Nc2ccc3c(c2)OCO3)c(C)c1 | -24% | -7% | 54% | -19 | 15% | 0%
Cc1ccc(C(Sc2ccccc2)C(Cn2cncn2)C(=O)c2ccccc2)cc1 (stereo unspecified) | ? | -10% | . | 22 | 9.3µM* | -18%
O=C(NN1CCOCC1)c1cccc2ccccc12 | 24% | -1% | 10% | 9 | 0% | -4%
CN(C[C@H](Cc1ccccc1)N(C[C@H](Cc1cccc2ccccc12)N(CCc1ccccc1)N=O)N=O)N=O | -1% | 35µM* | ? | 1 | ? | 0%
Cc1nnc(SC(C)C(=O)Nc2ccc3c(c2)OCCO3)s1 (stereo unspecified) | 3% | -10% | 8% | -19 | 10µM* | -6%
Cc1ccc(Cl)cc1N1CCN(S(=O)(=O)c2ccc3c(c2)CC(=O)N3C)CC1 | ? | -16% | ? | -3 | -22% | -3%
C=C(C)COc1ccc(-c2[nH]ncc2Oc2ccccc2OCC)c(O)c1 | ? | 0% | 1.3µM* | -17 | 1.2µM* | -21%
CCOC(=O)C1CCN(CC(=O)Nc2cc(S(=O)(=O)N3CCCCC3)ccc2Cl)CC1 | ? | 1% | 12µM* | -20 | ? | 1%
CN(CCOc1ccccc1)CC(=O)Nc1ccc(Br)cc1F | 4% | -1% | 46% | 42 | 56% | 0%
COc1cccc(-c2cnc3c(NC(C)=O)cc(-c4ccsc4)cn23)c1 | . | . | . | 12 | . | .
CCOc1cc(C2NN=C(c3ccccc3)S2)ccc1OCc1ccccc1Cl (stereo unspecified) | ? | -4% | 137% | 192 | 144% | -5%
COc1ccc2c(c1)Cc1sc(NC(=O)c3cccc(Cl)c3)nc1-2 | . | -9% | . | -27 | . | .
Cc1cc(C(=O)N2CCCC(N3CCN(c4cccc(C(F)(F)F)c4)CC3)C2)c(C)o1 (stereo unspecified) | 13µM* | ? | -4% | 46 | 21% | 14%
Cc1cc(C)n(-c2ccc(NC(=O)C3CCN(Cc4cnc(C)s4)CC3)cc2)n1 | -15% | 0% | ? | -60* | -23% | 19%
CCc1ccc(NC(=O)CN2C(=O)C(c3ccc(F)cc3)=NC2(C)C)cc1 | . | 0% | . | ? | . | .
CCCNC(=O)c1sc2c(c1C(=O)Nc1ccccn1)CCCC2 | 10µM* | 12% | -22% | ? | ? | 0%
COc1ccc(OC)c(N(CC(=O)NCCSCc2ccco2)S(=O)(=O)c2ccccc2)c1 | -6% | 45µM* | ? | -29 | ? | 0%
SMILES | HCV inh | Sm TGR block | Pf growth 48h | HCMV inh | Pf growth 96h | SARS PLpro yeast
O=C(COc1cccc(Cl)c1)NCC(c1cccs1)N1CCOCC1 (stereo unspecified) | 5% | -25% | ? | 0 | ? | 4%
FC(F)(F)c1ccccc1NC(=S)Nc1cccc2cnccc12 | 3% | 35µM* | -22% | -28 | 22% | -2%
Cc1cc(C)cc(NC(=S)NC(=O)C2CC2)c1 | ? | 13µM* | ? | 2 | 35% | 15%
CC1(C)C2CC=C(CN3CCC(O)CC3)C1C2 (stereo unspecified) | 9% | -4% | 6% | 10 | 1% | -1%
O=C(c1ccccc1)N1CCN(CC(O)COc2cccc3ccccc23)CC1 (stereo unspecified) | 15% | -13% | ? | -4 | 0% | 2%
CCOC(=O)COc1ccccc1/C=C1/NC(=O)NC1=O | -15% | -7% | 14% | -25 | 10µM* | 2%
CNS(=O)(=O)c1cccc(C(=O)OCC(=O)c2c(N)n(Cc3ccccc3)c(=O)n(C)c2=O)c1 | ? | . | . | -39 | . | .
Cc1ccccc1OCC(=O)NNC(=O)CSc1nc(N)cc(N)n1 | 11% | 0% | 16% | 9 | 8.3µM* | 0%
COc1cccc(N=C(N)N=C(N)N)c1 | 8% | -2% | 0% | 4 | ? | 2%
CCOC(=O)c1c(-c2ccc(OC)cc2)csc1NC(=O)CSc1ncnc2sccc12 | ? | 3% | ? | -71* | 5.2µM* | 24%
COc1cccc(C(=O)c2c(C)c(CCC#N)n3ccccc23)c1OC | 14% | -19% | -18% | 0 | 5% | 7%
CCc1c(C2(O)CCCCC2)[nH]c2ccc(C(F)(F)F)cc12 | ? | -3% | 30% | -26 | 110% | -34%
CC1([N+](=O)[O-])COC2(CCCCC2)OC1 | 8% | . | . | 26 | . | .
COc1ccc(Cl)cc1NC(=O)C1CCCN(S(C)(=O)=O)C1 (stereo unspecified) | -26% | -10% | 4% | -30 | 10% | -3%
CCOC(=O)c1cc(-c2ccc(F)cc2)n(CC(=O)NCc2cccnc2)c1C | -2% | -8% | ? | -32 | 2.6µM* | 0%
COc1ccccc1C/C(N)=N/OC(=O)c1ccc(C)c([N+](=O)[O-])c1 | ? | 16% | ? | 134 | ? | -32%
FC(F)(F)c1ccccc1Cc1c(-c2ccco2)nc2ccc(Br)cn12 | . | . | . | 68 | . | .
Cc1cc2c(=O)n(Cc3ccco3)c(SCC(=O)N3CCCc4ccccc43)nc2s1 | ? | -39% | ? | -88* | . | -8%
CC(C)CN1C(=O)/C(=C/c2ccco2)NC1=S | -23% | 32µM* | -4% | -39 | -9% | -10%
COc1ccc(C2(c3ccc(OC)cc3)NC(=O)N(CC(=O)Nc3ccc(OC)c(OC)c3)C2=O)cc1 | ? | 7% | 6.6µM* | 37 | ? | 1%
COc1ccc(S(=O)(=O)N2CCc3ccccc32)cc1C(=O)O | 2% | -28% | 1% | 38 | 91% | 0%
